The campaign covered roughly 5,500 compounds. About 2,000 (36%) were called active. About 18% were inconclusive and are not listed. No stated cut-off is given here; in the data, active means normalized growth mostly below about 0.91 (no sharp cut-off); inconclusive means no clear call, values can overlap the other calls; inactive means mostly above about 0.92. The list shows a part of the results.
Test: chemical genetic growth profiling, strain panel (AID 1159580);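 further: tested at 20 µM; growth read once vehicle control cultures reached saturation at 30 °C; 1 = growth at the plate median or of vehicle wells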
Settings: S. cerevisiae deletion strains, growth OD

Measured: normalized growth

O=C(O)/C=C/C=C/c1ccc2c(c1)OCO2
inactive: locus YHR030C, strain SLT2, stronger effect = lower value 0.899 | locus YHR079C, strain IRE1, stronger effect = lower value 0.884 | locus YJL095W, strain BCK1, stronger effect = lower value 0.897 | locus YJR066W, strain TOR1, stronger effect = lower value 0.873 | locus YLR113W, strain HOG1, stronger effect = lower value 0.958 | locus YNL183C, strain NPR1, stronger effect = lower value 0.886 | locus YOR231W, strain MKK1, stronger effect = lower value 0.893 | locus YPL256C, strain CLN2, stronger effect = lower value 0.945
